Data: PubChem BioAssay (NCI)
This is part of a sample that, as a whole, favours compounds with a hit. Of some 83,000 tested, about 20% had one in any assay.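 Treatment: one concentration, 48 hours, 96-well format. Scoring: percent growth, with anything below 10 considered active.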 Activity calls are given as the source filed them.

Each compound was assayed on RPMI-8226 leukemia (assay: NCI-60 one-dose screen, 48 h (100 = growth as untreated, 0 = no growth, -100 = all killed)). Conditions: 10 µM unless noted.
For `N#Cc1c(-c2ccc(Br)cc2)nc2n[nH]c(-c3ccc(Br)cc3)c2c1-c1ccc(F)cc1`, the growth was 72.7% (inactive).
With `Cc1ccccc1[C@H]1C(C(=O)c2ccc(Cl)cc2)C2(N[C@@H]1c1ccccc1)C(=O)Nc1ccc(Cl)cc12` (some centres not stated) the growth was -11.8% (active).
In the case of `COc1cc(C2CC(c3cc(OC)c(OC)c(OC)c3)=NN2C(C)=O)ccc1OCc1ccccc1` (configuration not stated), the growth is reported as 24.2% (inactive).
With `Cc1cccc(NC(=O)[C@]23CCC(C)(C)CC2C2=CCC4[C@@]5(C)C[C@@H](O)[C@H](O)[C@@](C)(CO)C5CC[C@@]4(C)[C@]2(C)CC3)c1` (some centres not stated) the growth was 2.61% (active).
In the case of `CC12CC[C@@H]3[C@]4(C)COC(c5cn[nH]c5-c5ccc(Cl)cc5)O[C@@H]4CC[C@@]3(C)[C@@H]1CC(C1=CCOC1=O)O2` (some centres not stated), the growth is reported as 12% (inactive).
`S=c1c2ccccc2nc2n1CCc1c-2[nH]c2ccccc12` was tested, and the growth was 89.5% (inactive).
In the case of `CCCCSc1nc(NCCc2c[nH]c3ccccc23)c(C#N)c(-c2ccccc2)n1`, the growth is reported as 14.1% (inactive).
With `CC(C)c1sc(NC(=O)c2cc(NC(=O)c3cc(NC(=O)c4cscn4)cn3C)cn2C)nc1C(=O)NCCCN(C)C` the growth was 94.5% (inactive).
In the case of `CC(=O)Nc1ccc(-n2cnc3ccc(-c4ccc(O)cc4)cc32)cc1`, the growth is reported as 38.9% (inactive).
In the case of `Cc1ccc(NCC(=O)Cn2cc(COc3ccc(C=Nc4cnc5ccccc5c4)cc3)nn2)cc1`, the growth is reported as 110% (inactive).
In the case of `Cc1ccc([C@H]2C(C(=O)c3ccc(Cl)cc3)C3(N[C@@H]2c2ccccc2)C(=O)Nc2ccc(Br)cc23)cc1` (some centres not stated), the growth is reported as 40.7% (inactive).
With `Cn1cc(-c2nnc(N)nc2-c2c[nH]c3ccc(Br)cc23)c2cc(Br)cnc21` the growth was 41.6% (inactive).
`O=C(c1ccccc1)c1ccc2nc(-c3ccc(F)cc3)[nH]c2c1` was tested, and the growth was 43.1% (inactive).
`COc1ccc(-c2nc(SCC(C)C)nc(NCCc3c[nH]c4ccccc34)c2C#N)cc1` was tested, and the growth was 42.8% (inactive).
`S=C(Nc1ccccc1)Nc1ccc(OCc2nc3ccccc3[nH]2)cc1` was tested, and the growth was 39.2% (inactive).
In the case of `O=C(/C=C/Nc1ccc(Cl)cc1)c1ccc2c(c1)Nc1ccccc1S2`, the growth is reported as 62.3% (inactive).
In the case of `COc1ccc(C(=O)/C=C/c2ccc(OCc3ccc(F)cc3)c(OC)c2)cc1OC`, the growth is reported as 1.35% (active).
With `COc1c(F)ccc(C(=O)Nc2ccc3nc(NC(=O)C4CCCN(S(=O)(=O)c5cccc(C(F)(F)F)c5)C4)sc3c2)c1F` (configuration not stated) the growth was 54.4% (inactive).
For `Cn1cc(-c2cc(N)n3nc(-c4c[nH]c5ccccc45)cc3n2)c2cccnc21`, the growth was -28.5% (active).
In the case of `Cc1ccc(C(=O)CSc2nc3ccc(C)cc3c(=O)n2-c2ccc(F)cc2)cc1`, the growth is reported as 98.5% (inactive).
With `O=C(NNc1ccccc1)n1c(=O)c2ccccc2c(=O)n1-c1ccccc1` the growth was 102% (inactive).
`Cc1nc(Nc2ccccn2)sc1C(=O)CC(SCC(=O)Nc1ccc(Cl)cc1)c1ccccc1F` (configuration not stated) was tested, and the growth was 7.34% (active).
In the case of `O=c1onc(-c2cc3ccccc3nc2Cl)n1-c1cccc2ccccc12`, the growth is reported as 40.6% (inactive).
`N#Cc1c(-c2cccc(Cl)c2Cl)cc(-c2c[nH]c3ccccc23)[nH]c1=O` was tested, and the growth was 44.4% (inactive).
`CC(=O)OC[C@@]1(C)C2CC[C@]3(C)C(CC=C4C5CC(C)(C)CC[C@]5(C(=O)Nc5ccc(Br)cc5)CC[C@]43C)[C@@]2(C)C[C@@H](OC(C)=O)[C@@H]1OC(C)=O` (some centres not stated) was tested, and the growth was 14.5% (inactive).
`Cc1cc(C)cc(NC(=O)Cn2cc(COn3nnc4ccccc43)nn2)c1` was tested, and the growth was 108% (inactive).
With `CC(=O)Nc1cccc(Nc2nc(NCc3ccccc3)c3ccccc3n2)c1` the growth was -38.3% (active).
`Clc1cccc(Cl)c1/C=C/c1cc(/C=C/c2ccc(Br)cc2)c2ccccc2n1` was tested, and the growth was 86.6% (inactive).
`Cn1cc(-c2cc3nc(-c4cn(C)c5ncc(Br)cc45)cc(N)n3n2)c2ccccc21` was tested, and the growth was -2.62% (active).
`N#Cc1c(-c2ccccc2Cl)cc(-c2c[nH]c3ccccc23)[nH]c1=O` was tested, and the growth was 70.7% (inactive).

Each compound was assayed on OVCAR-8 ovarian in the same assay as above. Conditions: 10 µM unless noted.
For `Cc1ccc(S(=O)(=O)c2nc(S(=O)(=O)c3ccc(C)cc3)c(N3CCC(O)CC3)s2)cc1`, the growth was 75.3% (inactive).
`Cc1sc2c(c1C)C(c1ccc(Cl)cc1)=N[C@@H](CC(=O)NCCCCCNC(=O)COc1ccc(C3CCC(=O)NC3=O)cc1)c1nnc(C)n1-2` (some centres not stated) was tested, and the growth was 16.2% (inactive).
`COc1ccc2c(c1)C(=N/N=C(\C)c1ccc(OC)c(S(N)(=O)=O)c1)C(=O)N2` was tested, and the growth was 92.7% (inactive).
In the case of `COc1cc2oc(-c3cccc(C(=O)Nc4ccc(Cl)cc4)c3)cc(=O)c2c(OCCNC(=O)[C@H](CCC(=O)OC(C)(C)C)NC(=O)OC(C)(C)C)c1OC`, the growth is reported as 100% (inactive).
For `COc1ccc(-c2nc3cc(C)ccc3n2CC(=O)N=Nc2c(O)[nH]c3ccc(Cl)cc23)cc1`, the growth was -74.8% (active).
`C=CC[N+](C)(C)CCn1c2ccccc2c2nc3cc(C)c(C)cc3nc21` was tested, and the growth was 98.4% (inactive).
For `O=C(c1ccc(OCCN2CCOCC2)cc1)C1[C@H](c2ccc(Cl)cc2)[C@@H](c2ccccc2)NC12C(=O)Nc1ccc(Br)cc12` (some centres not stated), the growth was 28.6% (inactive).
For `N#Cc1c(-c2ccc(Br)cc2)nc2n[nH]c(-c3ccc(Br)cc3)c2c1-c1ccc(F)cc1`, the growth was 101% (inactive).
In the case of `Cc1ccccc1[C@H]1C(C(=O)c2ccc(Cl)cc2)C2(N[C@@H]1c1ccccc1)C(=O)Nc1ccc(Cl)cc12` (some centres not stated), the growth is reported as -69.2% (active).
`COc1cc(C2CC(c3cc(OC)c(OC)c(OC)c3)=NN2C(C)=O)ccc1OCc1ccccc1` (configuration not stated) was tested, and the growth was 46.7% (inactive).
With `Cc1cccc(NC(=O)[C@]23CCC(C)(C)CC2C2=CCC4[C@@]5(C)C[C@@H](O)[C@H](O)[C@@](C)(CO)C5CC[C@@]4(C)[C@]2(C)CC3)c1` (some centres not stated) the growth was 39.3% (inactive).
`CC12CC[C@@H]3[C@]4(C)COC(c5cn[nH]c5-c5ccc(Cl)cc5)O[C@@H]4CC[C@@]3(C)[C@@H]1CC(C1=CCOC1=O)O2` (some centres not stated) was tested, and the growth was 55.5% (inactive).
`S=c1c2ccccc2nc2n1CCc1c-2[nH]c2ccccc12` was tested, and the growth was 28.6% (inactive).
With `CCCCSc1nc(NCCc2c[nH]c3ccccc23)c(C#N)c(-c2ccccc2)n1` the growth was 49.2% (inactive).
`CC(C)c1sc(NC(=O)c2cc(NC(=O)c3cc(NC(=O)c4cscn4)cn3C)cn2C)nc1C(=O)NCCCN(C)C` was tested, and the growth was 2.77% (active).
`CC(=O)Nc1ccc(-n2cnc3ccc(-c4ccc(O)cc4)cc32)cc1` was tested, and the growth was 42.1% (inactive).
With `Cc1ccc(NCC(=O)Cn2cc(COc3ccc(C=Nc4cnc5ccccc5c4)cc3)nn2)cc1` the growth was 103% (inactive).
For `Cc1ccc([C@H]2C(C(=O)c3ccc(Cl)cc3)C3(N[C@@H]2c2ccccc2)C(=O)Nc2ccc(Br)cc23)cc1` (some centres not stated), the growth was 66.4% (inactive).
`Cn1cc(-c2nnc(N)nc2-c2c[nH]c3ccc(Br)cc23)c2cc(Br)cnc21` was tested, and the growth was 59.4% (inactive).
In the case of `O=C(c1ccccc1)c1ccc2nc(-c3ccc(F)cc3)[nH]c2c1`, the growth is reported as 83.3% (inactive).
In the case of `COc1ccc(-c2nc(SCC(C)C)nc(NCCc3c[nH]c4ccccc34)c2C#N)cc1`, the growth is reported as 80.4% (inactive).
In the case of `S=C(Nc1ccccc1)Nc1ccc(OCc2nc3ccccc3[nH]2)cc1`, the growth is reported as 35.8% (inactive).
For `O=C(/C=C/Nc1ccc(Cl)cc1)c1ccc2c(c1)Nc1ccccc1S2`, the growth was 12.4% (inactive).
For `COc1ccc(C(=O)/C=C/c2ccc(OCc3ccc(F)cc3)c(OC)c2)cc1OC`, the growth was -7.27% (active).
With `COc1c(F)ccc(C(=O)Nc2ccc3nc(NC(=O)C4CCCN(S(=O)(=O)c5cccc(C(F)(F)F)c5)C4)sc3c2)c1F` (configuration not stated) the growth was 94.5% (inactive).
In the case of `Cn1cc(-c2cc(N)n3nc(-c4c[nH]c5ccccc45)cc3n2)c2cccnc21`, the growth is reported as 27.5% (inactive).
With `Cc1ccc(C(=O)CSc2nc3ccc(C)cc3c(=O)n2-c2ccc(F)cc2)cc1` the growth was 31.3% (inactive).
For `O=C(NNc1ccccc1)n1c(=O)c2ccccc2c(=O)n1-c1ccccc1`, the growth was 96.7% (inactive).
In the case of `Cc1nc(Nc2ccccn2)sc1C(=O)CC(SCC(=O)Nc1ccc(Cl)cc1)c1ccccc1F` (configuration not stated), the growth is reported as -35.8% (active).
With `O=c1onc(-c2cc3ccccc3nc2Cl)n1-c1cccc2ccccc12` the growth was 51.4% (inactive).
For `N#Cc1c(-c2cccc(Cl)c2Cl)cc(-c2c[nH]c3ccccc23)[nH]c1=O`, the growth was 72.5% (inactive).
`CC(=O)OC[C@@]1(C)C2CC[C@]3(C)C(CC=C4C5CC(C)(C)CC[C@]5(C(=O)Nc5ccc(Br)cc5)CC[C@]43C)[C@@]2(C)C[C@@H](OC(C)=O)[C@@H]1OC(C)=O` (some centres not stated) was tested, and the growth was 35.9% (inactive).
In the case of `Cc1cc(C)cc(NC(=O)Cn2cc(COn3nnc4ccccc43)nn2)c1`, the growth is reported as 104% (inactive).
For `CC(=O)Nc1cccc(Nc2nc(NCc3ccccc3)c3ccccc3n2)c1`, the growth was -73.6% (active).
With `Clc1cccc(Cl)c1/C=C/c1cc(/C=C/c2ccc(Br)cc2)c2ccccc2n1` the growth was 101% (inactive).
`Cn1cc(-c2cc3nc(-c4cn(C)c5ncc(Br)cc45)cc(N)n3n2)c2ccccc21` was tested, and the growth was -10.9% (active).
In the case of `N#Cc1c(-c2ccccc2Cl)cc(-c2c[nH]c3ccccc23)[nH]c1=O`, the growth is reported as 87.4% (inactive).
